Only some compounds are listed: those with a hit (about 6.7% of all), similar ones and a draw of the others.
Pf Dd2 inh = P. falciparum Dd2 growth inhibitors, primary screen, SYBR Green fluorescence, single dose replicates; 72 h; stronger effect = lower value; activity change, % at 10 µM; hit rate 2.3% among 94,000; AID 1159554, 2015; in the data active = activity change below about -80%; inconclusive = no clear call, values can overlap the other calls
T cruzi growth-1 = T. cruzi intracellular proliferation inhibitors, primary screen, cell-based, beta-gal Tulahuen parasites, NIH3T3 host, luminescence. hit rate 5.9% among 77,000. T. cruzi beta-gal in NIH3T3, GalScreen luminescence, 90 h. inhibition, % at 8.34 µM. AID 624255, 2012;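 active = mean inhibition above about 93%, with at least 55% of replicates each passing it, limit read from the data, passing the limit was not always enough; inconclusive = only one of those two conditions holds; inactive = neither condition holds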
C diff HTS = C. difficile growth inhibitors, primary screen, HTS; Clostridium difficile clinical isolate growth, OD600, 24 h; stronger effect = lower value; growth activity, negative = inhibition, % at 16 µg/mL (by protocol); hit rate 0.25% among 86,000; AID 1259249, 2017;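 active = mean growth activity at or below -80% and every replicate also at or below -80%; inconclusive = mean at or below -80% but some replicate above -80%; inactive = mean growth activity above -80%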;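 note: 0% = DMSO wells and -100% = levofloxacin 16 µg/mL wells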
T cruzi growth-2 = T. cruzi intracellular proliferation inhibitors, confirmation, cell-based, NIH3T3 host, beta-gal parasite, luminescence, cherry-pick. shares compounds with T cruzi growth-1. T. cruzi beta-gal in NIH3T3, GalScreen luminescence, 90 h. inhibition, % at 8.35 µM. hit rate 72% among 5,600. AID 651739, 2012;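 active = mean replicate inhibition above about 95% and at least 55% of replicates individually reaching it, limit read from the data; inconclusive = only one of the two criteria is met; inactive = neither criterion is met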
T cruzi growth-3 = inhibitors of intracellular T. cruzi replication, confirmation, NIH3T3 host cells, beta-gal parasites, cherry-pick, set 2; shares compounds with T cruzi growth-1; T. cruzi beta-gal in NIH3T3, GalScreen luminescence, 90 h; inhibition, % at 2.09 µM; hit rate 21% among 5,600; AID 651740, 2012;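 active = mean inhibition above about 95%, with at least 55% of replicates also reaching it, limit read from the data; inconclusive = meets just one of the two conditions; inactive = meets neither condition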;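 note: plate controls were neutral control median for no effect and positive control median for full effect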
3T3 cytotox = cytotoxicity in mouse NIH/3T3 fibroblasts, confirmation, cytotoxicity control for T. cruzi proliferation inhibitor project, cell-based, cherry-pick, single point | hit rate 14% among 5,600 | NIH/3T3 viability, CellTiter-Glo ATP luminescence, 90 h | cytotoxicity (signal decrease), % at 8.35 µM | shares compounds with T cruzi growth-1 | AID 651742, 2012;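 active = mean signal decrease across replicates above about 35% based on untreated-well scatter, with enough replicates individually passing, limit read from the data; inconclusive = no rule stated though some were filed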;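 note: 0% = median of neutral control wells and 100% = median of positive control wells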
3T3 cytotox 2 = NIH/3T3 fibroblast cytotoxicity, confirmation, cytotoxicity control, cell-based, cherry-pick, single point, set 2; shares compounds with T cruzi growth-1; hit rate 56% among 5,600; inhibition, % at 24.9 µM; NIH/3T3 viability, CellTiter-Glo ATP luminescence, 90 h;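 active = mean loss of cell viability signal at or above a set limit, and enough replicates individually reaching it; inconclusive = meets only the mean limit or only the replicate share; inactive = meets neither condition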;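 note: 0% = median of neutral control wells and 100% = median of positive control wells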
Starred values were filed as active, the others as inactive.

Screening C[C@H]1CN([C@@H](C)CO)C(=O)c2cc(NC(=O)C3CCCCC3)ccc2O[C@@H]1CN(C)Cc1ccc(C(=O)O)cc1 returned Pf Dd2 inh 35, T cruzi growth-1 1 and C diff HTS 0.
Screening CNC[C@H]1Oc2ncc(C#CCC3CCCC3)cc2C(=O)N([C@H](C)CO)C[C@H]1C returned Pf Dd2 inh -45, T cruzi growth-1 inconclusive, C diff HTS 6, T cruzi growth-2 108*, T cruzi growth-3 92, 3T3 cytotox 11 and 3T3 cytotox 2 106*.
For C[C@@H]1CN([C@H](C)CO)C(=O)c2cc(/C=C/c3ccccc3)cnc2O[C@H]1CN(C)C(=O)Nc1ccccc1F the results were Pf Dd2 inh -67, T cruzi growth-1 124*, C diff HTS -11, T cruzi growth-2 109*, T cruzi growth-3 104*, 3T3 cytotox 10 and 3T3 cytotox 2 inconclusive.
Screening COc1cccc(S(=O)(=O)N2CCCCN3[C@H](CO)[C@@H](c4ccc(C#CC(C)C)cc4)[C@H]3C2)c1 returned Pf Dd2 inh -38, T cruzi growth-1 82 and C diff HTS 21.
`C[C@@H]1CN([C@@H](C)CO)C(=O)c2cc(C#Cc3ccccc3F)cnc2O[C@H]1CN(C)C(=O)Cc1ccccc1` gave Pf Dd2 inh -27, T cruzi growth-1 120*, C diff HTS -6, T cruzi growth-2 111*, T cruzi growth-3 106*, 3T3 cytotox 22 and 3T3 cytotox 2 inconclusive.
`COc1ccccc1-c1cnc2c(c1)C(=O)N([C@H](C)CO)C[C@@H](C)[C@@H](CN(C)C(C)=O)O2` gave Pf Dd2 inh 44, T cruzi growth-1 99*, C diff HTS -3, T cruzi growth-2 inconclusive, T cruzi growth-3 42, 3T3 cytotox 16 and 3T3 cytotox 2 24.
CC(C)CC#Cc1cnc2c(c1)C(=O)N([C@H](C)CO)C[C@@H](C)[C@@H](CN(C)Cc1cccc(F)c1)O2 was read as Pf Dd2 inh -42, T cruzi growth-1 inconclusive, C diff HTS 0, T cruzi growth-2 104*, T cruzi growth-3 50, 3T3 cytotox 18 and 3T3 cytotox 2 61*.
`COc1ccccc1CN1[C@H](CO)[C@@H](c2ccccc2)C12CN(C(C)=O)C2` gave Pf Dd2 inh -47 and C diff HTS -6.
`O=C(C[C@@H]1C[C@H]2c3cc(NS(=O)(=O)c4ccccc4)ccc3O[C@H]2[C@@H](CO)O1)N1CCCCC1` gave Pf Dd2 inh -5, T cruzi growth-1 101*, C diff HTS -4, T cruzi growth-2 70, T cruzi growth-3 -9, 3T3 cytotox -2 and 3T3 cytotox 2 16.
For CCC(=O)N(C)C[C@@H]1Oc2cc(C#CC3CCCCC3)ccc2S(=O)(=O)N([C@H](C)CO)C[C@@H]1C the results were Pf Dd2 inh -56, T cruzi growth-1 110*, C diff HTS -1, T cruzi growth-2 95*, T cruzi growth-3 84, 3T3 cytotox 12 and 3T3 cytotox 2 104*.
Screening C[C@@H]1CN([C@H](C)CO)C(=O)c2cc(NC(=O)CCCCCC(=O)Nc3ccccc3N)ccc2O[C@@H]1CN(C)Cc1ccc(Cl)c(Cl)c1 returned Pf Dd2 inh -47 and T cruzi growth-1 78.
For Cc1noc(C)c1S(=O)(=O)N(C)C[C@@H]1OCCCC[C@H](C)Oc2ccc(NC(=O)Nc3cccc4ccccc34)cc2C(=O)N([C@H](C)CO)C[C@H]1C the results were Pf Dd2 inh -79, T cruzi growth-1 83 and C diff HTS -3.
Screening COc1ccc(S(=O)(=O)N(C)C[C@H]2Oc3c(NS(=O)(=O)c4ccc(Cl)cc4)cccc3C(=O)N([C@H](C)CO)C[C@H]2C)cc1 returned Pf Dd2 inh 4, T cruzi growth-1 4 and C diff HTS -7.
Cc1ccc(S(=O)(=O)N(C)C[C@H]2OCCCC[C@@H](C)Oc3ccc(NC(=O)C4CCCCC4)cc3C(=O)N([C@@H](C)CO)C[C@H]2C)cc1 was read as Pf Dd2 inh -57, T cruzi growth-1 29 and C diff HTS -4.
`N#Cc1ccc(-c2ccc3c(c2)[C@@H]2[C@@H](CCN2C(=O)c2ccccc2F)[C@@H](CO)N3)cc1` gave Pf Dd2 inh 8, T cruzi growth-1 102*, C diff HTS -2, T cruzi growth-2 103*, T cruzi growth-3 82, 3T3 cytotox 21 and 3T3 cytotox 2 50*.
C[C@@H]1CN([C@@H](C)CO)C(=O)c2cc(NS(=O)(=O)c3ccc(Cl)cc3)ccc2O[C@@H](C)CCCCO[C@@H]1CN(C)S(=O)(=O)c1cccs1 was read as Pf Dd2 inh -46, T cruzi growth-1 95 and C diff HTS 9.
CC(=O)Nc1ccc2c(c1)C(=O)N(C)[C@H]1CC[C@H](CC(=O)NC3CCCCC3)O[C@@H]1CO2 was read as Pf Dd2 inh -9, T cruzi growth-1 -20 and C diff HTS 0.
Screening O=C(CC(F)(F)F)N1C[C@@H]2[C@H](c3ccccc31)[C@@H](CO)N2C(=O)Cc1cccnc1 returned Pf Dd2 inh 9, T cruzi growth-1 4 and C diff HTS -2.
For C[C@H](CO)N1C[C@H](C)[C@@H](CN(C)C(=O)Nc2ccc(F)cc2)Oc2c(NC(=O)CCCCCC(=O)Nc3ccccc3N)cccc2C1=O the results were Pf Dd2 inh -63 and C diff HTS -6.
Screening CCCNC(=O)[C@H]1[C@H](CO)[C@H]2Cn3c(ccc(-c4ccccc4OC)c3=O)[C@@H]1N2C(=O)NCCC returned Pf Dd2 inh 11, T cruzi growth-1 -4 and C diff HTS 0.
Screening C[C@@H]1CCCCO[C@@H](CN(C)C(=O)Nc2ccc3c(c2)OCO3)[C@@H](C)CN([C@H](C)CO)C(=O)c2cc(NC(=O)Nc3ccccc3)ccc2O1 returned Pf Dd2 inh 27, T cruzi growth-1 26 and C diff HTS 9.
Screening CN(C)C(=O)c1ccc(-c2cccc(-c3nc(C(=O)NC4CCCCC4)cc4c3[C@@H](CCO)N([S@](=O)C(C)(C)C)C4)c2)cc1 returned Pf Dd2 inh -74 and T cruzi growth-1 72.

Screening data: PubChem BioAssay, Broad Institute
